RGS12 GoLoco inh: qHTS Assay for Inhibitors of RGS12 GoLoco Motif Activity (Red Fluorophore). hit rate 0.44% among 230,000. Potency, µM (doses to about 61.6 µM), most hits filed as inhibitors. Guanine nucleotide-binding protein G(i) subunit alpha-1 (Homo sapiens), P63096. Gai1:RGS12 GoLoco peptide FP, rhodamine, 10 min; active means well fitted inhibition curve with a large enough effect, not every such curve was filed as active; inactive means no such curve, though single readings can be large or run the other way; further: nearly all actives have a fitted effect of over 30% in size
NPSR antagonist: qHTS Assay for Antagonists of the Neuropeptide S Receptor: cAMP Signal Transduction; hit rate 1% among 220,000; Potency, µM (doses to about 38.3 µM), usual class: inhibitors; Q6W5P4; CHO-NPSR cells, cAMP TR-FRET, antagonist mode; further: nearly all actives have a fitted effect of over 50% in size
Target sequence (Q6W5P4 whole entry, looked up): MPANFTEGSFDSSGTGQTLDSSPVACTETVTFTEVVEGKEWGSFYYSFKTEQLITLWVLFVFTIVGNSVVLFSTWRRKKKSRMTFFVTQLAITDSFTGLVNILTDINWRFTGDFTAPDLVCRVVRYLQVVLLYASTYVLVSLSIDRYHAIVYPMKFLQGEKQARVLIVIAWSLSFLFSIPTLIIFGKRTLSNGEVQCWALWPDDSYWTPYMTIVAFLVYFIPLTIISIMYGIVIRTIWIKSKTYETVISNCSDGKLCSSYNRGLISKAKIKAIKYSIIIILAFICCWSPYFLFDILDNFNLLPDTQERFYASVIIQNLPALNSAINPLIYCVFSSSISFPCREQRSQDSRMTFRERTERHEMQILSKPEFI
KDM4E inh: qHTS Assay for Inhibitors of Human Jumonji Domain Containing 2E (JMJD2E); hit rate 1.6% among 230,000; Potency, µM (highest dose often 57.1 µM), hits mostly inhibitors; AID 2147, 2009; JMJD2E catalytic domain, FDH-coupled NADH fluorescence (FDH is formaldehyde dehydrogenase); Lysine-specific demethylase 4E (Homo sapiens), B2RXH2; active means well fitted inhibition curve with a large enough effect, not every such curve was filed as active; inconclusive means small, poorly fitted or top-dose-only effect, or another doubt; inactive means no such curve, though single readings can be large or run the other way; further: nearly all actives have a fitted effect of over 50% in size
Sfp PPTase inh: qHTS Assay for Inhibitors of Bacillus subtilis Sfp phosphopantetheinyl transferase (PPTase). Biochemical Sfp PPTase activity, qHTS. Potency, µM, most hits filed as inhibitors. hit rate 3.5% among 310,000;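 further: the enzyme is Sfp with the accession as filed and its product quenches rhodamine fluorescence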
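Reaction rates are the 30-min fluorescence difference (ex 525, em 598 nm) in wells containing 15 nM Sfp, 5 uM rhodamine-CoA and 12.5 uM BHQ-2-YbbR at pH 7.6 with 10 mM MgCl2.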
ALDH1A1 inh: qHTS Assay for Inhibitors of Aldehyde Dehydrogenase 1 (ALDH1A1). Potency, µM (doses to about 75.3 µM), most hits filed as inhibitors. Purified ALDH1A1, NADH fluorescence, propionaldehyde substrate. Aldehyde dehydrogenase 1A1 (Homo sapiens), P00352. AID 1030, 2008. hit rate 7.3% among 220,000; active means well fitted inhibition curve with a large enough effect, not every such curve was filed as active; inconclusive means small, poorly fitted or top-dose-only effect, or another doubt; inactive means no such curve, though single readings can be large or run the other way
Coupling enz: qHTS Assay for Inhibitors of Fructose-1,6-bisphosphate Aldolase from Giardia Lamblia: Coupling assay counterscreen. coupling enzyme system counterscreen, AmpLite Red fluorescence. activity change, negative = inhibition, % at 58.2 µM, hits read low. hit rate 0.67% among 290,000. AID 2472, 2010; in the data active means activity change below about -30%
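Compounds tested against the coupling enzymes alone at 57.5 uM final; readout was AmpLite Red fluorescence (525/598 nm) after 20 min at RT.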
Numbers stand for hits; 0 = inactive; ? = inconclusive; - = no result shown; ! = not active in a repeat; [ ] = another dose, or the depositor's remark. Compounds with a hit are over-represented: about 8.5% of the library has one in this group of screens. Unless noted, the call rests on the fitted dose curve; in most records, active means well fitted curve in the direction sought with a large enough effect; inconclusive means small, poorly fitted or top-dose-only effect, or another doubt; inactive means no such curve, though single readings can be large; an effect the other way counts as inactive or inconclusive.

SMILES	RGS12 GoLoco inh	NPSR antagonist	KDM4E inh	Sfp PPTase inh	ALDH1A1 inh	Coupling enz
COc1ccc(Cc2nnc(N)s2)cc1OC	0	0	0	22µM	28µM	0
CN(C(=O)Cn1nnc(-c2cccc(C(F)(F)F)c2)n1)C1CCCCC1	0	0	0	0	35µM	0
CCCOc1ccc(N2C(=O)CC(SCc3nc4ccccc4[nH]3)C2=O)cc1 (configuration not stated)	0	0	0	?	16µM	0
CCN(CC)c1ccc(/C=C2\SC(=O)N(C(C)C)C2=O)o1	0	?	0	7.1µM	-	0
CCOC(=O)c1cn(CC(=O)Nc2cccc(F)c2)nn1	0	0	0	0	0	0
Cc1cc(C2C(C#N)=C(N)Oc3n[nH]c(C)c32)c(C)s1 (configuration not stated)	0	0	0	0	0	-
Cc1ccccc1NC(=O)c1c(C)[nH]c(=S)c(C#N)c1-c1ccco1	0	0	0	56µM	0	0
O=C(c1ccc(F)cc1)N1CCCCC(Sc2nnc3ccccn23)C1=O (configuration not stated)	0	0	0	0	0	0
CN(Cc1ccccc1)c1ncc(C=O)s1	0	0	?	0	7.1µM	0
Cc1cccc(C)c1NC(=O)CN(C)C(=O)Cn1c(=O)cnc2ccccc21	-	-	-	0	-	0
CC(=O)Nc1ccc(-c2csc(NC(=O)Cc3cccc(F)c3)n2)cc1	-	-	-	0	-	0
COC(=O)c1c(NC(C)=O)sc2c1CCCC2	0	0	?	0	25µM	0
CC(=O)OC1CC(c2cc(C(C)(C)C)c(O)c(C(C)(C)C)c2)=NO1 (configuration not stated)	0	0	0	0	-	0
Cc1cccc(-n2ccnc2SCC(=O)N2CCCc3ccccc32)c1C	0	0	0	0	?	0
O=S(=O)(Cc1ccco1)Cc1nc(-c2ccc(Cl)cc2)cs1	0	0	0	25µM	0	0
COc1ccc(-c2nc(SCC(=O)NC3CCCCC3)n[nH]2)cc1	-	-	-	0	-	-
O=C1CCCN1CCCNC(=S)Nc1ccccc1	0	0	0	0	-	0
Cc1ccc(C(=O)N/N=C/c2ccc(-c3cccc(Cl)c3)o2)cn1	0	0	0	0	0	0
CC(=O)c1cccc(OCC(=O)c2cc(C)n(-c3cc(C)on3)c2C)c1	0	0	0	0	0	-34
CC(=O)OCC1=C(C(=O)O)N2C(=O)C(NC(=O)c3ccc(COc4ccc(Cl)cc4)o3)C2SC1 (configuration not stated)	0	0	0	0	?	0
CCCc1ccc(C(=O)NC(=O)c2ccccc2O)cc1	0	0	0	0	-	0
CCOc1cc2c(cc1/C=C1/NC(=O)N(CC(=O)OC)C1=O)OCO2	0	0	?	0	11µM	0
CC(NC(=O)Cc1ccc(Br)cc1)c1ccccc1 (configuration not stated)	-	-	-	0	-	0
Cc1cccc(C)c1-n1c(C)nn(CC#N)c1=O	0	0	0	0	0	0
Cc1ccc(C2C3CSCC=C3C(C#N)=C(N)C2(C#N)C#N)cc1 (configuration not stated)	0	0	?	?	8.9µM	0
SMILES	RGS12 GoLoco inh	NPSR antagonist	KDM4E inh	Sfp PPTase inh	ALDH1A1 inh	Coupling enz
COc1ccc2[nH]cc(CCNC(=O)c3ccccc3Cl)c2c1	-	-	-	0	-	0
OC1(c2ccc3ccccc3c2)CCN(Cc2ccccc2)C1 (configuration not stated)	0	0	?	89.1µM	0	0
COc1ccccc1/C=C/C=N/NC(=O)CCn1nnc2ccccc21	0	0	0	0	0	0
S=c1[nH]nc(C2CCCCC2)n1/N=C/c1ccccn1	0	0	0	?	3.5µM	0
COC(=O)c1sc(NC(=O)c2cccc([N+](=O)[O-])c2)c(C(N)=O)c1C	0	0	0	?	10µM	0
CC(C)CN(C(=O)c1cc2ccccc2o1)c1c(N)n(CC(C)C)c(=O)[nH]c1=O	-	0	0	0	0	0
CCN1CCN(C(=S)c2ccc(-c3ccccc3)cc2)CC1	0	0	0	22.4µM	0	0
COc1ccc(N2CC(C(=O)Nc3ccccc3C(=O)NC3CC3)CC2=O)cc1 (configuration not stated)	-	-	-	0	-	0
O=S(=O)(NCC1CCCO1)c1ccccc1F (configuration not stated)	-	-	-	0	-	0
CCOC(=O)C(=Cc1cc(=O)c(OC)co1)C(=O)OCC	0	?	0	6.3µM	0	0
O=C(O)c1ccc2c(c1)C(=O)N([C@@H](C(=O)O)C(c1ccccc1)c1ccccc1)C2=O	-	-	-	0	-	0
CC(C)(CNc1ccc([N+](=O)[O-])cc1C#N)N1CCOCC1	0	0	0	0	2.24µM	0
COc1ccccc1CNc1nc(C)c(C(=O)N(C)C)s1	-	-	-	45µM	-	0
S=C(Nc1ccc2nsnc2c1)N1CCCC1	0	?	?	14.1µM	25.1µM	0
O=C1CCc2cc(OCCCCc3nnnn3C3CCCCC3)ccc2N1	0	?	0	0	25.1µM!	0
CC1C(C#N)=C(N)OC2=C1C(=O)CC(C)(C)C2 (configuration not stated)	0	0	0	0	0	0
Oc1ccccc1-c1nc2c3ccccc3c3ccccc3c2[nH]1	0	0	?	0	?	-47
O=C1C2C3c4ccccc4C(c4ccccc43)C2C(=O)N1Cc1ccco1 (configuration not stated)	-	0	0	45µM	0	0
CCC(C)(C)n1nnnc1C(c1cc2cc3c(cc2[nH]c1=O)OCO3)N1CCCCC1 (configuration not stated)	0	0	?	0	?	0
O=C1C(Cl)=C(NCCN2CCOCC2)C(=O)c2ccccc21	-	-	-	0	-	0
Cc1cccnc1NC(=S)Nc1ccc(Cl)c(Cl)c1	0	0	0	14µM	0	0
O=C(NCCc1ccccc1F)C1CCC(=O)N(Cc2ccc(Cl)cc2)C1 (configuration not stated)	-	-	-	0	-	0

Screens as filed in PubChem BioAssay.
